Source: PubChem (National Center for Advancing Translational Sciences (NCATS))
Shiga inhibitor: inhibitors of Shiga toxin in Vero cells; AID 2315; inhibition, % at 38.7 µM; 290,000 compounds, 9.2% hits; Vero cells, Shiga toxin protein synthesis inhibition reporter; in the data active = inhibition mostly above about 28%, no sharp cut-off; inactive = mostly below about 43%
LmPK inhibitor: inhibitors of Leishmania mexicana pyruvate kinase; Potency, µM (highest dose often 57.5 µM), actives largely listed as inhibitors; AID 1721; purified LmPK, Kinase-Glo ATP luminescence, 1 h; Q27686; 290,000 compounds, 0.37% hits
Target sequence (Q27686 whole entry, looked up): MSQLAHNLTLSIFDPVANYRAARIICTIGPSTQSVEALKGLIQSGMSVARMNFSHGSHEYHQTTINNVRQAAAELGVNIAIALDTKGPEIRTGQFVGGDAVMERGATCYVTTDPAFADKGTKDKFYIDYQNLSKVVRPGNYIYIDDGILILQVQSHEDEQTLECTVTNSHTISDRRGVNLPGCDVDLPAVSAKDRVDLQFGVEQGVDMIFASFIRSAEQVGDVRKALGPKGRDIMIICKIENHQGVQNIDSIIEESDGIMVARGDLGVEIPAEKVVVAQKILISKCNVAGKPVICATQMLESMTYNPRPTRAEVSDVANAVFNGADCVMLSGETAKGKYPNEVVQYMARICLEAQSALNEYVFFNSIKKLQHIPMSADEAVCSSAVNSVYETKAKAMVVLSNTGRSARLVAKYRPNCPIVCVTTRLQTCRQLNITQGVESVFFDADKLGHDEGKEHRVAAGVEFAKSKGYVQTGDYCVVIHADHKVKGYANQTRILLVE
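Purified LmPK (0.1 nM) with 0.5 mM PEP and 0.1 mM ADP in imidazole buffer pH 7.2 with MgCl2/KCl, 1 h at room temperature. ATP formed was read by luciferase luminescence and normalized to no-enzyme and uninhibited controls.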
Sm TGR block: inhibitors of Schistosoma mansoni thioredoxin glutathione reductase. Potency, µM (series often up to 114 µM), hits mostly inhibitors. Q962Y6. AID 485364. 360,000 compounds, 3% hits. purified TGR, DTNB reduction, TNB absorbance 405 nm; also: nearly all actives have a fitted effect of over 60% in size
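First, TGR (20 nM dispensed) and NADPH were mixed with compound. Second, a 15 min room-temperature incubation followed. Third, further NADPH and then DTNB were added to start the reaction. Finally, TNB absorbance was monitored kinetically.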
CHX counter: affects cycloheximide protein synthesis inhibition readout, counter-screen; cell reporter, cycloheximide protein synthesis inhibition counterscreen; 300,000 compounds, 12% hits; max response, %; AID 2314; in the data active = max response mostly above about 13%, no sharp cut-off; inactive = mostly below about 14%; also: read at 38.3 µM for the half of the compounds with a filed dose
FBPA Giardia inh: Giardia lamblia aldolase inhibition | A8B2U2 | purified Giardia FBPA | Potency, µM (doses to about 59.6 µM), actives largely listed as inhibitors | 290,000 compounds, 0.71% hits; also: nearly all actives have a fitted effect of over 55% in size
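Giardia FBPA (40 nM reagent) was preincubated 10 min at RT with compound (up to 57.5 uM final), then substrate plus GAPDH/TPI/NAD/arsenate coupling system with diaphorase/resazurin was added; resorufin fluorescence (525/598 nm) was read after 20 min.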
Tb PYK inh: inhibitors of Trypanosoma brucei pyruvate kinase; 410,000 compounds, 0.12% hits; Potency, µM (series often up to 76.8 µM), usual class: inhibitors; TbPYK enzyme, Kinase-Glo Plus ATP luminescence, 45 min; also: nearly all actives have a fitted effect of over 50% in size
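In this concentration-response screen, enzyme-free wells defined baseline while DMSO plates tracked drift. Each reaction combined TbPYK, substrate, compound and 130 uM ADP for 45 min at room temperature. Kinase-Glo Plus luminescence gave the signal.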
Large screens that a line does not name were inactive. The full list was thinned out, with hits kept by preference. Unless noted, calls follow the shape of the dose curve; as a rule, active = well fitted curve in the direction sought with a large enough effect; inconclusive = small, poorly fitted or top-dose-only effect, or another doubt; inactive = no such curve, though single readings can be large; an effect the other way counts as inactive or inconclusive.

CCCNC(=O)c1c(NC(=O)c2ccccc2F)sc2c1CCCCC2	none (no result: Shiga inhibitor, LmPK inhibitor, CHX counter, FBPA Giardia inh)
CCc1ccc(S(=O)(=O)c2nnn3c2nc(NCCc2ccccc2)c2sccc23)cc1	none (no result: Shiga inhibitor, LmPK inhibitor, CHX counter, FBPA Giardia inh)
O=C(Nc1ccc(Cl)c(Cl)c1)c1ccncc1	Shiga inhibitor 101, CHX counter 31
CCOc1ccccc1NCc1nnc(-c2ccccc2)o1	CHX counter 15
Cc1noc(-c2ccc(CSCCC(=O)O)cc2)c1NC(=O)OC(C)c1ccccc1Cl (stereo not drawn)	none (no result: LmPK inhibitor, Sm TGR block, Tb PYK inh)
O=C(Nc1ccc2c(c1)CCC2)c1ccccc1	Shiga inhibitor 48, LmPK inhibitor inconclusive, CHX counter 31
Cc1cc(C)c2c(CN3CCCCCCC3)cc(=O)oc2c1	none (no result: Shiga inhibitor, LmPK inhibitor, Sm TGR block, CHX counter, FBPA Giardia inh)
Cn1ccnc1SCC(=O)Nc1nc2c(F)c(F)c(F)cc2s1	none
Cc1c(-c2ccc(Cl)cc2)c(=O)oc2c(CN3CCN(CCO)CC3)c(O)ccc12	none (no result: Shiga inhibitor, LmPK inhibitor, CHX counter, FBPA Giardia inh)
CCOC(=O)NNc1ccc2nonc2c1[N+](=O)[O-]	Sm TGR block 15.8µM, FBPA Giardia inh 7.06µM
COc1ccc(CNC(=O)c2ccc3c(c2)N(Cc2c(F)cccc2Cl)C(=O)CS3)cc1	none (no result: Shiga inhibitor, LmPK inhibitor, CHX counter, FBPA Giardia inh)
Cc1c(-c2cc(C(=O)O)no2)cnn1C	Shiga inhibitor 50, CHX counter 29
CC(C)COC(=O)NCCOC(=O)Nc1cccc(Cl)c1	none
COc1ccc(Cn2ccc3nc(C)c(C(=O)N4CCN(c5ccccc5F)CC4)cc3c2=O)cc1	none (no result: Shiga inhibitor, LmPK inhibitor, CHX counter, FBPA Giardia inh)
O=[N+]([O-])c1ccc(C2Oc3ccccc3C3CC(c4ccccc4)=NN32)s1 (stereo not drawn)	Shiga inhibitor 113.5, Sm TGR block 39.8µM, CHX counter 60.6 (no result: Tb PYK inh)
CCC(C)N1C(=O)/C(=C\c2cnc(N(C)C)nc2)C(=O)NC1=S (stereo not drawn)	Sm TGR block 10µM, Tb PYK inh inconclusive
CCc1ccccc1NC(=O)Nc1cc(C(=O)NCc2ccc(OC)cc2)ccc1N1CCCC1	none (no result: Shiga inhibitor, LmPK inhibitor, CHX counter, FBPA Giardia inh)
Cc1sc(NC(=O)c2ccco2)c(C(c2cccnc2)N2CCN(C)CC2)c1C (stereo not drawn)	Sm TGR block 35µM
CC(=O)N1N=C(c2ccccc2)CC1c1ccccc1[N+](=O)[O-] (stereo not drawn)	none
CCOC(=O)NC1(NCc2ccccc2)Oc2ccccc2O1	Sm TGR block 31.6µM, CHX counter 15.6
CCc1ccc(CNC(=O)C(CC)n2ccc3cc(S(=O)(=O)N4CCCCC4)ccc32)cc1 (stereo not drawn)	none (no result: Shiga inhibitor, LmPK inhibitor, CHX counter, FBPA Giardia inh)
C/C(=C\C(=O)c1ccc(Br)cc1)Nc1ccc(Cl)cc1	Shiga inhibitor 36
Cc1ccc2nc(-c3ccc(NC(=O)CSCC(=O)O)cc3)sc2c1	Shiga inhibitor 87.5, CHX counter 54.9
Cn1cnc2c(=O)oc3ccc(S(=O)(=O)N4CCN(c5cccc(C(F)(F)F)c5)CC4)cc3c21	none (no result: Shiga inhibitor, LmPK inhibitor, CHX counter, FBPA Giardia inh)
CCC1Oc2ccc(C)cc2N(CC(=O)N(Cc2cccnc2)Cc2cccc(F)c2)C1=O (stereo not drawn)	none
CCOC(=O)Nc1ccc2c(CN3CCC(C(=O)OC)CC3)cc(=O)oc2c1	none
CCN(C(=O)COC(=O)CNC(=O)c1ccccc1C)C1=CCCCC1	none (no result: Shiga inhibitor, LmPK inhibitor, CHX counter, FBPA Giardia inh)
CNS(=O)(=O)c1cc(-c2nnc(Nc3cc(C)ccc3C)c3ccccc23)ccc1C	none (no result: Shiga inhibitor, LmPK inhibitor, CHX counter, FBPA Giardia inh)
Cc1cc(/C=N/n2c(COc3ccccc3C)nc3ccccc3c2=O)c(O)c([N+](=O)[O-])c1	Shiga inhibitor 57, CHX counter 62
Cc1cccc(CN2CCN(C(=O)CCl)CC2)c1	Sm TGR block 35.5µM
O=C(NCc1nc2ccccc2[nH]1)c1cccs1	CHX counter 23.1
CC(=O)c1sc(-c2ccccc2)nc1C	CHX counter 35
COc1ccc(S(=O)Cc2ccc(C(=O)NCc3cccc(OC)c3)o2)cc1 (stereo not drawn)	Sm TGR block 25µM (no result: FBPA Giardia inh)
Cc1ccc2c(C)c(C(=O)N3CCCC(C(N)=O)C3)oc2c1C (stereo not drawn)	Shiga inhibitor 72, CHX counter 27
CCOc1ccc(C(C)=O)cc1N1C(=O)C2C(C1=O)C1C=CC2C12CC2 (stereo not drawn)	Sm TGR block inconclusive
O=C(CCl)N(CCCNC(=O)C(F)(F)F)c1ccc([N+](=O)[O-])cc1	Sm TGR block 2.8µM
COc1ccc(C=NNc2nc3ccccc3s2)cc1	none (no result: Shiga inhibitor, LmPK inhibitor, Sm TGR block, CHX counter, FBPA Giardia inh)
Cc1cccc(-c2nc(C)c(CCNC(=O)C(=O)Nc3cccc(Cl)c3C)s2)c1	none (no result: Shiga inhibitor, LmPK inhibitor, CHX counter, FBPA Giardia inh)
Cc1ccc(N(CC(=O)N/N=C/c2ccco2)S(=O)(=O)c2ccccc2)cc1	Sm TGR block 25.1µM
